Assay outcomes deposited in PubChem by several laboratories.
Compounds with a hit are over-represented: about 0.75% of the library has one in this group of screens.
Sa RN4220 lethal: S. aureus RN4220 growth inhibition; OD600, 16 h; inhibition, % (test concentration not listed); 0.33% of 330,000 active; in the data active = inhibition above about 85%;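 also: plate controls were untreated cells for no effect and reference antibiotic for full effect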
Sa ugtP lethal: compounds lethal to S. aureus RN4220 ugtP deletion mutant; OD600 growth, 16 h; growth inhibition, % (no concentration beside the values); 0.54% of 330,000 active; AID 1259309; in the data active = growth inhibition above about 68%;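 also: plate controls were untreated wells for no effect and antibiotic for full effect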
Mtb hypoxia rep: Mtb hypoxia fluorescent reporter inhibition. M. tuberculosis hypoxia-regulated fluorescent reporter, fluorescence. fluorescence inhibition, % (concentration not given with the values). 0.1% of 300,000 active. AID 1159583; in the data active = fluorescence inhibition mostly above about 23%, no sharp cut-off; inactive = mostly below about 17%
TcdB inh: blocks C. difficile toxin B glycohydrolase activity; AID 652162; 0.24% of 350,000 active; TcdB glycohydrolase enzymatic assay, plate reader; P18177; inhibition, % at 9.99 µM; in the data active = inhibition above about 10%
Yp Topo-I inh: inhibitors of Yersinia pestis topoisomerase I; Y. pestis Topo-I cleavage product accumulation, plate reader; activity, % at 10 µM; 0.064% of 360,000 active; AID 504884; in the data active = activity above about 50%, passing the limit was not always enough
BioA inh: blocks M. tuberculosis BioA enzyme activity; purified M. tuberculosis BioA enzyme, plate reader; inhibition, % at 9.99 µM; 0.096% of 360,000 active; AID 602481; in the data active = inhibition above about 40%
Starred values were filed as active, the others as inactive; / = no result given; ! = not confirmed by another sample.

SMILES	Sa RN4220 lethal	Sa ugtP lethal	Mtb hypoxia rep	TcdB inh	Yp Topo-I inh	BioA inh
CCCNC(=O)C[C@H]1CC[C@@H]2[C@@H](COc3ccc(NC(=O)c4ccc5c(c4)OCO5)cc3C(=O)N2C)O1	/	/	/	12*	/	5
O=C(C[n+]1ccccc1)NN=Cc1ccc(O)cc1	4	8	13	/	/	/
Cc1ccc(Cl)cc1NC1=C/C(=N\S(=O)(=O)c2cccs2)c2ccccc2C1=O	90*!	46	-7	0	-11	-2
CCOc1ccc(S(=O)(=O)N(CC(=O)NN=Cc2ccc(-c3ccc([N+](=O)[O-])cc3)o2)c2ccccc2)cc1	-13	-15	/	/	/	/
C[C@@H]1CC[C@H]2[C@@H](C)C(=O)O[C@@H]3O[C@@]4(C)CC[C@@H]1[C@]32OO4	4	0	/	1	0	0
O=c1c2cc(Cl)ccc2nc(-c2ccc([N+](=O)[O-])cc2)n1O	8	-6	-5	1	6	/
COC12C(COC(N)=O)C3=C(C(=O)C(C)=C(N)C3=O)N1CC1C2N1C (centres undefined)	100*	100*	/	2	-4	0
NC(=O)c1ccc2c(=O)c(O)c(-c3cc(Cl)c(N)c(Cl)c3)[nH]c2c1	/	/	/	13*	-9	0
CCOc1cc(C=NNc2cc(C)nc(-n3nc(C)cc3C)n2)ccc1O	-14	9	39*	/	/	/
Cc1ncc(CO)c(C=NNC(=S)Nc2ccc(Cl)c(Cl)c2)c1O	47	23	7	/	/	/
COc1cc(C)c2sc3ccccc3c(=O)c2c1NCCN(C)C	/	/	/	7	-42	4
Oc1c(I)cc(Cl)c2cccnc12	99*	100*	3	0	-1	-1
C(#Cc1ccccc1)C[N+]1(CC#Cc2ccccc2)CCCCC1	1	10	-5	0	8	4
CC(=O)N1CCC2(CC1)CC(=NNC(=S)Nc1ccc(C)cc1)c1cc(O)ccc1O2	0	0	-7	/	/	/
CC#CCN1c2ccccc2[C@]23CC(C(=O)OC)N=C2NC(C(=O)OC)=C(C(=O)OC)C13 (some centres undefined)	1	2	11	/	/	/
C=CCn1c(SC(F)F)nc2scc(-c3ccco3)c2c1=O	7	95*	9	-2	33	1
CCCn1c(=O)c(C(=O)NNC(=O)c2ccc(Cl)cc2Cl)c(O)c2ccccc21	30	3	2	1	4	-1
Cc1cc(Cl)ccc1OC(C)C(=O)Nc1ccccc1N1CCOCC1 (centres undefined)	5	1	8	/	63*	-1
O=C(c1ccc2c(c1)OCO2)N1CC[C@@H]2[C@@H](CO)Nc3ccc(-c4ccc(F)cc4)cc3[C@@H]21	/	/	/	2	/	10
O=C(NN=Cc1ccc([N+](=O)[O-])o1)c1cn(-c2ccccc2)nc1-c1ccc(F)cc1	71	98*	-5	/	/	/
C=CCn1c(SCC(=O)N2CC(=O)Nc3ccccc32)nc2scc(-c3ccccc3)c2c1=O	-3	-1	/	16*	29	0
O=C(NN=Cc1ccc([N+](=O)[O-])o1)C(O)c1ccccc1 (centres undefined)	37	71	24*	/	/	/
CCOC(=O)C1C2COc3ccc(Br)cc3C2N2C(=O)c3cc(F)c(F)cc3NC(=O)[C@@]12C (some centres undefined)	-6	-30	-4	/	/	/
C[C@H]1CN([C@@H](C)CO)C(=O)c2c(c3ccccc3n2C)-c2ccccc2CO[C@H]1CN(C)S(C)(=O)=O	/	/	/	-1	/	3
Cc1ccc2nc(-c3ccc(SCC(=O)O)nc3)[nH]c2c1	8	8	/	/	55*	0
SMILES	Sa RN4220 lethal	Sa ugtP lethal	Mtb hypoxia rep	TcdB inh	Yp Topo-I inh	BioA inh
O=C(O)C(=Cc1cccc([N+](=O)[O-])c1)c1ccccc1	/	/	/	5	8	/
CC1=C(C(=O)O)N2C(=O)C(NC(=O)c3nn(C)c(C)c3Cl)C2SC1 (centres undefined)	19	23	1	1	-3	/
O=C(Nc1ccc(Br)c(C(F)(F)F)c1)c1ccccc1	1	-23	20	1	-7	/
CCOc1ccc(N=C2NC(=O)S/C2=C\c2ccc(N(C)C)cc2)cc1	12	15	9	/	7	-4
O=C1C=C(c2ccc(-c3ccccc3)cc2)CC(c2ccc(Cl)cc2)C1 (centres undefined)	-1	1	7	/	/	/
CC(CC(=O)Nc1ccc2ccccc2c1)=NNC(=O)c1ccc(O)c(O)c1	9	-12	21	/	/	/
COc1cccc(C(CNc2ccc(S(=O)(=O)N3CCN(C)CC3)cc2[N+](=O)[O-])N(C)C)c1 (centres undefined)	1	-2	5	17*	1	-2
Nc1nnc(SCC(=O)c2ccc([N+](=O)[O-])cc2)s1	95*	54	4	0	-1	1
NC(=O)NN=Cc1cccc(C(F)(F)F)c1	3	3	12	/	/	/
O=C(CSc1nc2ccccc2c(=O)n1-c1ccc(F)cc1)Nc1ccc(C(=O)O)cc1	5	5	2	-2	-3	0
Cc1n[nH]c(=S)n1N=Cc1ccc(OCc2ccc(Cl)cc2)cc1	4	-15	7	/	/	/
CCCOc1ccc(Cc2c(Cl)nc(SC)nc2N(C)C)cc1	-2	87*	-7	0	17	/
Oc1[nH]c2ccc(Br)cc2c1N=NC(=S)Nc1ccc(F)cc1	99*	100*	12	1	-8	-1
Cc1ccc(NS(=O)(=O)c2ccc3[nH]c(=O)[nH]c3c2)cc1	0	4	-8	-1	-6	-2
CC(C)(C)C(=O)NC(=S)NNC(=O)c1ccncc1	19	-2	0	-1	0	1
CCCCCCCCCCC(=O)NNC(=O)c1c(O)c2ccccc2n(CC)c1=O	97*	99*	2	/	/	/
CC1CCC[C@@]2(O1)OC(CCO)CC(O)C2O (some centres undefined)	4	2	3	/	/	/
Cn1nccc1C(=O)NN=Cc1cccnc1	-2	3	3	/	/	/
O=C(N/N=C/c1cccc([N+](=O)[O-])c1)c1ccc(Br)cc1	/	/	/	11*	10	/
Cc1nn(C)cc1C=NNC(=O)C(C)(C)Oc1ccc(Cl)cc1	2	3	4	/	/	/
NC(N)=NN=Cc1ccc(OCc2ccccc2)c(OCc2ccccc2)c1	101*	101*	12	/	/	/
Cc1ccc(Cn2ccc(=O)c(OCc3c(Cl)cccc3Cl)c2C)cc1	0	4	68*	/	29	-2
COc1ccc(C=NNC(=O)Cc2n[nH]c(=O)[nH]c2=O)cc1	-2	-1	0	/	/	/
O=C(Nc1ccccc1Cl)OCC#CCOC(=O)Nc1ccccc1Cl	/	/	/	0	55*	-1
C=CC[C@@H](CC(=O)N[C@@H](CO)Cc1ccccc1)C(=O)N[C@H](COC(=O)[C@@H](CC=C)Cc1ccc(F)cc1)Cc1ccccc1	/	/	/	0	47	-2
Cc1ccccc1OCC(=O)NN=C1SCC(=O)N1Cc1ccccc1	1	-2	-1	/	/	/
NC(N)=NN=Cc1ccc(OCc2ccc(Cl)cc2Cl)cc1	100*	101*	21	/	/	/
COc1ccccc1C(=O)NCCC(=O)N1CC=C(c2ccccc2)CC1	4	4	0	2	132*	20
Cc1cc(/C=C(\C#N)C(=O)Nc2ccccc2)c(C)n1-c1ccc2c(c1)OCO2	9	-24	5	1	8	16
COc1cc(C=NNC(=O)Cc2ccccc2)cc(OC)c1OC	2	2	5	/	/	/
